Assay results: PubChem BioAssay (NCATS)
Inconclusive results are not listed. Activity calls are given as the source filed them. Calls follow the shape of the dose curve; as a rule, active = well fitted curve in the direction sought with a large enough effect; inconclusive = small, poorly fitted or top-dose-only effect, or another doubt; inactive = no such curve, though single readings can be large; an effect the other way counts as inactive or inconclusive. Where a SMILES comes first, the peptide text is derived from it. [ ]: non-standard residue; d: D form. ξ: configuration not given here. ξLac(3-iPr) = CC(C)CC(O)C(=O)O; NMeV = CN[CH](C(=O)O)C(C)C; βAla = NCCC(=O)O

Experiments:
[1] = tested on: KB-3-1; assay: Cytotoxic Profiling of Annotated Libraries Using Quantitative High-Throughput Screening (AID 1296008); settings: Five cell lines viability, CellTiter-Glo ATP luminescence, 48-72 h; max response: active compounds read low; also: nearly all actives have a fitted effect of over 60% in size; also: potency is read from the fitted curve at half-maximal effect; as to max response: % is scaled to controls: 0 for no effect and ±100 for the full control effect
Procedure, shortened: (§1)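 Compounds were pin-transferred onto cells and incubated 48 or 72 hr at 37 degree Celsius, 95% humidity. CellTiter-Glo was added, plates sat 10 min at room temperature, then ATP-coupled luminescence was imaged as the viability read-out.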

[2] = tested on: NIH3T3; assay: as above; settings: Five cell lines viability, CellTiter-Glo ATP luminescence, 48-72 h; max response: active compounds read low
Procedure, shortened: as §1

[3] = tested on: C33A; assay: Primary qHTS to identify gynecologic anti-cancer compounds using libraries of approved drugs and bioactive compounds (AID 1345084); settings: Gynecologic cancer cell panel viability, ATPlite luminescence, 48 h; series mostly up to 57.5 µM; also: nearly all actives have a fitted effect of over 55% in size; also: potency is read from the fitted curve at half-maximal effect; as to activity change, negative = cytotoxicity: % is scaled to controls: 0 for no effect and ±100 for the full control effect
Procedure, shortened: (§2)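 Cells, 1,000 per well, plated 16 h, then exposed 48 h at 37 C to compounds. Viability by ATPlite luminescence after 15 min at room temperature.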

[4] = tested on: CAOV3; assay: as above; settings: Gynecologic cancer cell panel viability, ATPlite luminescence, 48 h; series mostly up to 57.5 µM
Procedure, shortened: as §2

[5] = tested on: CASKI; assay: as above; settings: Gynecologic cancer cell panel viability, ATPlite luminescence, 48 h; series mostly up to 57.5 µM
Procedure, shortened: as §2

[6] = tested on: Es-2; assay: as above; settings: Gynecologic cancer cell panel viability, ATPlite luminescence, 48 h; series mostly up to 57.5 µM
Procedure, shortened: as §2

[7] = tested on: HeLa; assay: as above; settings: Gynecologic cancer cell panel viability, ATPlite luminescence, 48 h; series mostly up to 57.5 µM
Procedure, shortened: as §2

[8] = tested on: Hek293T; assay: as above; settings: Gynecologic cancer cell panel viability, ATPlite luminescence, 48 h, control line for the selectivity index; series mostly up to 57.5 µM
Procedure, shortened: as §2

[9] = tested on: JEG-3; assay: as above; settings: Gynecologic cancer cell panel viability, ATPlite luminescence, 48 h; series mostly up to 57.5 µM
Procedure, shortened: as §2

[10] = tested on: OV90; assay: as above; settings: Gynecologic cancer cell panel viability, ATPlite luminescence, 48 h; series mostly up to 57.5 µM
Procedure, shortened: as §2

[11] = tested on: NIH3T3; assay: qHTS assay to identify novel small-molecules to repurpose for Merkel cell carcinoma treatment (AID 1296009); settings: MCC and control cell lines, CellTiter-Glo viability, 72 h; at 44.8 µM (top of the series) unless noted; also: nearly all actives have a fitted effect of over 60% in size
Procedure, shortened: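 Viability readout: ATP luminescence (CellTiter-Glo) after 72 hr drug exposure at 37 degree celsius. Dose-response format was 8 points for NPC and 11 points for MIPE; data normalized to in-plate controls.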

C=C1OC2CC(C(=O)O)C=CC2NC1=O (configuration not stated)
inactive: max response [1] 3.04% | max response [2] 0.0418% | Potency [3] | Potency [4] | Potency [5] | Potency [6] | Potency [7] | Potency [8] | Potency [9] | Potency [10]

COc1cc(Br)c(S(=O)(=O)Nc2ccc(C(F)(F)F)c(O[C@@H]3CCN(C)C3)c2)cc1OC
inactive: max response [1] -11.3% | max response [2] -2.88% | Potency [3] | Potency [4] | Potency [5] | Potency [6] | Potency [7] | Potency [8] | Potency [9] | Potency [10]

CC1OC(O[C@H]2CC[C@@]3(C)C(CC[C@]4(C)C3CC=C3C5CC(C)(C)CC[C@]5(C(=O)OC5OC(CO)C(OC6OC(COC7OCC(O)C(O)C7O)C(O)C(O)C6O)C(O)C5O)CC[C@]34C)C2(C)C)C(O)C(O)C1OC1OCC(OC2OCC(O)C(O)C2O)C(O)C1O (some centres not stated)
inactive: outcome [1] | max response [2] -4.7% | activity change, negative = cytotoxicity [3] 24.4% [at 6.55 µM] | activity change, negative = cytotoxicity [4] 3.53% [at 6.55 µM] | activity change, negative = cytotoxicity [5] -2% [at 6.55 µM] | activity change, negative = cytotoxicity [6] 0.974% [at 6.55 µM] | activity change, negative = cytotoxicity [7] -5.59% [at 6.55 µM] | activity change, negative = cytotoxicity [8] 2.21% [at 6.55 µM] | activity change, negative = cytotoxicity [9] 7.58% [at 6.55 µM] | activity change, negative = cytotoxicity [10] 5.67% [at 6.55 µM]

O=C(c1cc2c(cc1F)OC(c1ccc(F)cc1)(c1ccc(Cl)cc1Cl)O2)N1CCOCC1 (configuration not stated)
inactive: max response [2] -3.07% | Potency [3] | Potency [4] | Potency [5] | Potency [6] | Potency [7] | Potency [8] | Potency [9]
active: Potency [1] 13000 nM

CCOCCn1nc(CC)c2nc(N3CCC(C(=O)O)CC3)nc(Nc3cc(C)ccn3)c21
inactive: max response [1] -10.2% | max response [2] 3.17% | Potency [3] | Potency [4] | Potency [5] | Potency [6] | Potency [7] | Potency [8] | Potency [9] | Potency [10]

c1cn2cc(-c3ccc4cn[nH]c4c3)nc(Nc3ccc(N4CCOCC4)cc3)c2n1
active: Potency [3] 2240 nM | Potency [4] 2000 nM | Potency [5] 2820 nM | Potency [6] 2510 nM | Potency [7] 2820 nM | Potency [8] 2240 nM | Potency [9] 2820 nM | Potency [10] 1780 nM
inactive: max response [1] 3.1% | max response [2] -11.5%

C[C@H](NC(=O)CCc1nc2ccccc2c(=O)[nH]1)c1ccccc1
inactive: max response [1] -7.76% | max response [2] -5.46% | Potency [3] | Potency [4] | Potency [5] | Potency [6] | Potency [7] | Potency [8] | Potency [9] | Potency [10]

CCCCc1nc2cc(/C=C/C(=O)NO)ccc2n1CCN(CC)CC
active: Potency [1] 1460 nM | Potency [2] 5170 nM | Potency [3] 5010 nM | Potency [4] 8910 nM | Potency [5] 5620 nM | Potency [6] 3160 nM | Potency [7] 2510 nM | Potency [8] 3160 nM | Potency [9] 3160 nM

CC(C)=CCC[C@](C)(O)[C@H]1CC[C@]2(C)[C@@H]1[C@H](O)CC1[C@@]3(C)CC[C@H](O)C(C)(C)[C@@H]3[C@@H](O[C@@H]3O[C@H](CO)[C@@H](O)[C@H](O)[C@H]3O[C@@H]3O[C@H](CO)[C@@H](O)[C@H](O)[C@H]3O)C[C@]12C (some centres not stated)
inactive: max response [1] 3.39% | outcome [2] | outcome [11] inactive [at 17.4 µM] | Potency [3] | Potency [5] | Potency [6] | Potency [7] | Potency [8] | Potency [9] | Potency [10]

O=C1CCC(=O)N(O)CCCCCNC(=O)CCC(=O)N(O)CCOCCNC(=O)CCC(=O)N(O)CCCCCN1
inactive: outcome [1] | outcome [2] | outcome [11] inactive [at 17.4 µM] | Potency [3] | Potency [5] | Potency [6] | Potency [7] | Potency [8] | Potency [9] | Potency [10]

C/C(=C\CCC(C)CCO)C(=O)O[C@@H]1[C@@H](O)[C@H](OC2OC=C(C(=O)O)C3CCC(C)(O)C23)O[C@H](CO)[C@H]1O (some centres not stated)
inactive: outcome [1] | max response [2] -17.6% | Potency [3] | Potency [4] | Potency [5] | Potency [6] | Potency [7] | Potency [8] | Potency [9] | Potency [10]

CNS(=O)(=O)CC1CCC(N(C)c2ncnc3[nH]ccc23)CC1 (configuration not stated)
inactive: max response [1] -6.06% | max response [2] -10.7% | Potency [3] | Potency [4] | Potency [5] | Potency [6] | Potency [7] | Potency [8] | Potency [9] | Potency [10]

C[C@@H]1CN(Cc2ccccc2)C[C@H]1c1nc2c(cnn2C2CCOCC2)c(=O)[nH]1
inactive: max response [1] 2.05% | max response [2] -13.9% | Potency [3] | Potency [4] | Potency [5] | Potency [6] | Potency [7] | Potency [8] | Potency [9] | Potency [10]

O=C(Nc1ccc(-c2ccncc2)cc1)N[C@H](CO)c1ccccc1
inactive: outcome [1] | max response [2] -5.95% | Potency [3] | Potency [4] | Potency [5] | Potency [6] | Potency [7] | Potency [8] | Potency [9] | Potency [10]

COc1ccc(C2(O)c3ccccc3NC(=O)C2O)cc1 (configuration not stated)
inactive: outcome [1] | outcome [2] | outcome [11] | Potency [3] | Potency [4] | Potency [5] | Potency [6] | Potency [7] | Potency [8] | Potency [9] | Potency [10]

C=C1C(O)C(O)C2(CC3C(C)=CCC4C(C)(CO)CCCC34C)OC2C1O (configuration not stated)
inactive: max response [1] -3.07% | max response [2] -5.46% | Potency [3] | Potency [4] | Potency [5] | Potency [6] | Potency [7] | Potency [8] | Potency [9] | Potency [10]

COC(=O)C[C@H]1C(C)(C)[C@H](OC(=O)C(C)C)[C@@]2(O)C(=O)[C@]1(C)C1CC[C@]3(C)C(CC(=O)O[C@H]3c3ccoc3)[C@]13O[C@@H]32 (some centres not stated)
inactive: max response [1] 8.04% | max response [2] 3.21% | Potency [3] | Potency [4] | Potency [5] | Potency [6] | Potency [7] | Potency [8] | Potency [9] | Potency [10]

CC(C)NCC(C(=O)N1CCN(c2ncnc3c2C(C)CC3O)CC1)c1ccc(Cl)cc1 (configuration not stated)
active: Potency [3] 3980 nM
inactive: max response [1] -24.2% | max response [2] 3.08% | Potency [4] | Potency [5] | Potency [6] | Potency [7]

COC(=O)CC1CC(c2ccc(O)cc2)=NO1 (configuration not stated)
inactive: max response [1] -14.5% | max response [2] -0.902% | Potency [3] | Potency [4] | Potency [5] | Potency [6] | Potency [7] | Potency [8] | Potency [9] | Potency [10]

CCNC(=O)C1OC(n2cnc3c(N)nc(NCCc4ccc(CCC(=O)O)cc4)nc32)C(O)C1O (configuration not stated)
inactive: max response [1] -5.77% | max response [2] -0.422% | Potency [3] | Potency [4] | Potency [5] | Potency [6] | Potency [7] | Potency [8] | Potency [9] | Potency [10]

Cc1[nH]c2ccccc2c1CCNC(=O)c1ccccc1F
inactive: max response [1] 3.4% | max response [2] 2.05% | Potency [3] | Potency [4] | Potency [5] | Potency [6] | Potency [7] | Potency [8] | Potency [9] | Potency [10]

COc1ccc(Cl)c(Nc2nc3ccccc3nc2NS(=O)(=O)c2cccc(NC(=O)C(C)(C)N)c2)c1
inactive: max response [1] -5.68% | max response [2] -15.2% | Potency [3] | Potency [4] | Potency [5] | Potency [6] | Potency [7] | Potency [8] | Potency [9] | Potency [10]

COc1cc(Nc2nc3ccccc3nc2NS(=O)(=O)c2ccc(NC(=O)c3ccc(OC)c(C)c3)cc2)cc(OC)c1
inactive: outcome [1] | outcome [2] | outcome [11] | Potency [3] | Potency [4] | Potency [5] | Potency [6] | Potency [7] | Potency [8] | Potency [9] | Potency [10]

COc1cc(O)c2c(c1)C1=CC(O)C(O)CC1(C)OC2=O (configuration not stated)
inactive: outcome [1] | max response [2] -6.33% | Potency [3] | Potency [4] | Potency [5] | Potency [6] | Potency [7] | Potency [8] | Potency [9] | Potency [10]

CS(=O)(=O)c1ccc([C@H](CC2CCCC2)C(=O)Nc2nccs2)cc1
inactive: outcome [1] | max response [2] -48.7% | Potency [3] | Potency [4] | Potency [5] | Potency [6] | Potency [7] | Potency [8] | Potency [9] | Potency [10]

COc1ccc(C2COc3cc(O)ccc3C2)c(O)c1 (configuration not stated)
inactive: max response [1] -10.5% | max response [2] 4.68% | Potency [3] | Potency [4] | Potency [5] | Potency [6] | Potency [7] | Potency [8] | Potency [9] | Potency [10]

CC(C)CC1OC(=O)C2CCCN2C(=O)CCNC(=O)C(Cc2ccccc2)NC(=O)C(C(C)C)N(C)C(=O)C(C(C)C)N(C)C1=O (configuration not stated) (cyclo([ξLac(3-iPr)][NMeV][NMeV]F[βAla]P); configuration not given here)
inactive: max response [1] 3.73% | max response [2] 0.588% | Potency [3] | Potency [4] | Potency [5] | Potency [6] | Potency [7] | Potency [8] | Potency [9] | Potency [10]

CCOC(=O)CCN(C(=O)c1ccc2c(c1)nc(CNc1ccc(C(=N)N)cc1)n2C)c1ccccn1
inactive: max response [1] -6.67% | max response [2] -4.58% | Potency [3] | Potency [4] | Potency [5] | Potency [6] | Potency [7] | Potency [8] | Potency [9] | Potency [10]

CCCC1(c2ccccc2)NC(=O)N(CC(=O)N(C)Cc2c(F)cccc2Cl)C1=O (configuration not stated)
inactive: max response [1] -1.57% | max response [2] -2.22% | Potency [3] | Potency [4] | Potency [5] | Potency [6] | Potency [7] | Potency [8] | Potency [9] | Potency [10]

COc1cc(O)cc(C)c1C(=O)OC1C(CO)OC(OC2C(O)C(O)C(O)C(O)C2O)C(O)C1O (configuration not stated)
inactive: max response [1] 2.63% | max response [2] -8.82% | Potency [3] | Potency [4] | Potency [5] | Potency [6] | Potency [7] | Potency [8] | Potency [9] | Potency [10]
